“And” between values parts separate entries of the source, which are not always exact repeats. Equal values may be shown once. About 18,000 (4.4%) of roughly 410,000 compounds were called active. About 7% were inconclusive and are not listed. The list comes from a sample in which actives are over-represented; it also holds similar structures and randomly drawn compounds. Values without a mark were called inactive. No stated cut-off is given here; in the data, active means activity change below about -60%; inconclusive means no clear call, values can overlap the other calls; inactive means above about -39%.
On the % scale 0 is the no-effect control and ±100 the full control effect.

This test can be described thus: qHTS Assay for inhibitors of the human cytomegalovirus (HCMV). Particulars: HFF cells, HCMV-luciferase reporter, 72 h; at 57.5 µM; active compounds read low. A digest of the protocol:
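After 16 h attachment at 37C, HFF cells received test compound and HCMV-luciferase (1 PFU/cell); reporter luminescence read 72 h later, data normalized against buffer-only and known inhibitor Salinomycin.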
On the technique in general: Quantitative high-throughput screening tests each substance at several concentrations.
In the case of `CN1C(=O)c2ccccc2Sc2ccc(NC(=O)Cc3ccc(Cl)cc3)cc21`, the activity change, negative = inhibition is -23.7%.
Consider `COc1ccc(CCn2cc3c(c2-c2ccc(Br)cc2)c(=O)n(C)c(=O)n3C)cc1OC`, for which the activity change, negative = inhibition was 15.4%.
As for `CCOC(=O)c1c(C)oc2ccc(N(C(=O)c3ccncc3)S(=O)(=O)c3ccc(CC)cc3)cc12`, the activity change, negative = inhibition was -6.14%.
For the compound `COc1ccc(S(=O)(=O)NNC(=O)Nc2ccc(C)cc2)c(OC)c1`, the activity change, negative = inhibition was -7.23%.
`Cc1coc(C)c1C(=O)CC1(O)C(=O)N(C)c2ccc(Cl)cc21` (stereo not given): the activity change, negative = inhibition was 0%.
For `O=C(NCC1CCCO1)c1ccc(S(=O)(=O)Nc2ccc(F)cc2)cc1` (stereo not given), the activity change, negative = inhibition is -30.8%.
Consider `CCc1ccc(-c2nc(SCC(=O)NC3CCCC3)n[nH]2)cc1`, for which the activity change, negative = inhibition was -90.7% (active).
For `Cc1nn(-c2ccccc2)c(C)c1NC(=O)COC(=O)c1cc(Cl)ccc1O` the value was 9.57%.
Turning to `N#Cc1ccc(C2=CC(=O)C[C@H](c3ccc(Cl)cc3)C2)cc1`, the activity change, negative = inhibition is 10.5%.
Turning to `O=C(Nc1cc(C(F)(F)F)ccc1Cl)c1cc2nc(-c3ccc4c(c3)OCO4)cc(C(F)(F)F)n2n1`, the activity change, negative = inhibition was 4.65%.
As to `Oc1ccccc1-c1cc(-c2ccc(Cl)cc2)n[nH]1`, the activity change, negative = inhibition is -20.6%.
`CCCCN(CC)CCCNC(=O)CS(=O)(=O)Cc1nc(-c2cccc(OC)c2)oc1C`: the activity change, negative = inhibition was 29.6%.
Regarding `Cc1cccc(C)c1NC(=O)CNC(=O)c1ccc(N2CCOCC2)c([N+](=O)[O-])c1`, the activity change, negative = inhibition is 25.4%.
With `CCC(=O)N1CCc2cc(Br)cc(S(=O)(=O)CCC(=O)NCCc3ccc(OC)c(OC)c3)c21`, the activity change, negative = inhibition was 7.78%.
Take `COC(=O)c1ccc(Cn2c(SCC(=O)N(C)c3ccccc3)nc3ccccc32)cc1`: the activity change, negative = inhibition is -6.59%.
Turning to `COc1ccc(-c2nn3c(-c4ccc(OC)cc4)nnc3c3ccccc23)cc1`, the activity change, negative = inhibition was 7.26%.
To `COCC(C)n1c(SCC(=O)NC2CCCCC2C)nc2ccccc2c1=O` (stereo not given) belongs -19.2%; to `COc1ccccc1CNC(=O)c1ccc(-n2c(C)cc3c2CCCC3)cc1`, -28.5%.
`CC(C)c1nnc(NC(=O)C2CCCN2S(=O)(=O)c2ccc(Cl)cc2)s1` (stereo not given): the activity change, negative = inhibition was 2.67%.
Consider `COc1cc(C(=O)N2CCN(c3ccc(Nc4ccc(C)cc4)nn3)CC2)cc(OC)c1OC`, for which the activity change, negative = inhibition is 36.3%.
As for `CCCCN(CCCNC(=O)c1cc(Nc2ccccc2OC)nc2ccccc12)c1ccccc1`, the activity change, negative = inhibition is -9.32%.
For the compound `O=C(OCc1nc2ccccc2[nH]1)C1CCCCC1`, the activity change, negative = inhibition is 4.12%.
To `O=C(O)c1ccc(Cn2c(SCc3ccc(F)cc3)nc3ccncc32)cc1` belongs 0.974%; to `CCOc1ccc(NC(=S)NC(=O)/C=C/c2ccc(OC)cc2)c([N+](=O)[O-])c1`, 40.2%.
On to `COc1ccc(C(=O)NCC(=O)N/N=C/c2ccc([N+](=O)[O-])s2)cc1OC`, for which the activity change, negative = inhibition is -92.4% (active).
For the compound `O=C(Nc1ccc(OC(F)(F)F)cc1)C1CCCN(S(=O)(=O)c2ccc(Br)s2)C1` (stereo not given), the activity change, negative = inhibition was 6.14%.
Consider `COCCn1c(C)cc(C2=NNC(=Nc3ccc(F)cc3)SC2)c1C`, for which the activity change, negative = inhibition was -107% (active).
Consider `Cc1cc(C)n(-c2nc(SCC(=O)N3CCCC3)c3c4c(sc3n2)CCCC4)n1`, for which the activity change, negative = inhibition is -63.6% (active).
As to `Cc1ccccc1-c1cc(C(=O)NCc2cccs2)n(CC2CC(c3cccnc3)=NO2)n1` (stereo not given), the activity change, negative = inhibition is -10.2%.
For `CCOC(=O)C1=C(C)NC(SC)=NC1c1ccccc1` (stereo not given) the value was -75.9% (active); for `COC(=O)/C(=C\Nc1ccccc1)NC(=O)c1ccc(Cl)cc1Cl`, -5.36%.
Take `COc1ccccc1CN1CCCC(N2CCN(c3ccc(F)cc3)CC2)C1` (stereo not given): the activity change, negative = inhibition is -1.19%.
For the compound `COc1ccc(-n2c(SCC(N)=O)nc3c(oc4ccccc43)c2=O)cc1`, the activity change, negative = inhibition was -15.1%.
Regarding `COc1cc2c(cc1OC)C(C(=O)NCc1ccco1)C1c3ccccc3CCN1C2=O` (stereo not given), the activity change, negative = inhibition was 3.83%.
With `Cn1c(=O)n(C)c2cc(NS(=O)(=O)c3ccc(F)cc3)ccc21`, the activity change, negative = inhibition is 1.03% and 221%.
Turning to `CCCOc1ccc(C(=O)C(CCC(CNCC)C(=O)c2ccc(OCCC)cc2)CNCC)cc1` (stereo not given), the activity change, negative = inhibition is -96.5% (active).
With `Cc1ccc2nc(/C(C#N)=C/c3ccccc3F)[nH]c2c1`, the activity change, negative = inhibition was 206%.
To `CC(C)CC(NS(=O)(=O)c1ccc2c(c1)oc(=O)n2C)C(=O)NCc1ccccc1Cl` (stereo not given) belongs -14.5%.
As to `Cc1nonc1C1CCCN1C(=O)c1cc(COc2cccc(C(F)(F)F)c2)on1` (stereo not given), the activity change, negative = inhibition is 10.6%.
Consider `CCOC(=O)N1CCC(NC(=O)C(NS(=O)(=O)c2ccc3c(c2)CCN3C(=O)CC)C(C)C)CC1` (stereo not given), for which the activity change, negative = inhibition was 1.92%.
As for `CN1CCC2(CC1)NC(=O)NC2=O`, the activity change, negative = inhibition is 7.02%.
As to `Cc1ccc2nc(-c3ccccc3)c(CC3CCCCC3)n2c1`, the activity change, negative = inhibition is 43.3%.
To `Cc1ccc(N(Cc2ccccc2O)C(=O)c2ccccc2F)cc1` belongs -8.68%.
For `CC(Sc1oc(-c2ccco2)nc1S(=O)(=O)c1ccc(Br)cc1)c1ccccc1` (stereo not given), the activity change, negative = inhibition is 0.136%.
`COc1ccc(C(CCN(Cc2ccc(OC)c(OC)c2)C(=O)CCl)c2ccccc2)cc1` (stereo not given): the activity change, negative = inhibition was -91.8% (active).
To `O=C(c1c(F)cccc1F)N1CCN(c2ncc(Br)cn2)CC1` belongs 2.5%; to `Cc1cc(C)c(NC(=O)c2cc3sc(Cl)cc3n2C)c(C)c1`, -0.202%.
Turning to `COc1cc(NC(=O)CSc2nc3nc(C)c(Cc4ccc(C)cc4)c(C)n3n2)cc(OC)c1OC`, the activity change, negative = inhibition is 0%.
Consider `Cc1ccc(CNC(=O)Nc2nnc([C@H]3C[C@H](O)[C@@H](CO)O3)s2)cc1`, for which the activity change, negative = inhibition was -100% (active).
Regarding `CC(C)(C)c1nnc2sc(SCC(O)=C(C#N)c3nc4ccccc4[nH]3)nn2c1=O`, the activity change, negative = inhibition is -4.66%.
For the compound `COc1cc(C2c3cc4c(cc3C(O)C3COC(=O)C23)OCO4)cc(OC)c1OC` (stereo not given), the activity change, negative = inhibition is -89.9% (active).
Take `COc1cccc(NC(=O)CN2C(=O)c3ccccc3Sc3ncccc32)c1`: the activity change, negative = inhibition is 35.8%.
As for `COC(=O)/C(=C1\Oc2ccc(C(C)(C)C)cc2S1)C(F)(F)F`, the activity change, negative = inhibition was -66.8% (active).
For the compound `CSc1ncc(Cl)c(C(=O)Nc2ccc(S(=O)(=O)N3CCCC(C)C3)cc2)n1` (stereo not given), the activity change, negative = inhibition was -86% (active).
Consider `Cc1ccccc1OCC(=O)Nc1c(C(=O)Nc2ccccc2F)oc2ccccc12`, for which the activity change, negative = inhibition was 11.7%.

(Values after PubChem BioAssay AID1259415 (National Center for Advancing Translational Sciences (NCATS), 2018).)
